Test results reported in PubChem BioAssay (Tox21).
Records with an inconclusive call do not appear. Some structures have more than one record in an assay (separate samples or runs), and their calls can disagree. Active and inactive are the calls of the source. Unless noted, the call rests on the fitted dose curve; in most records, active means well fitted curve in the direction sought with a large enough effect in the repeat runs; inconclusive means weak or mixed curves; inactive means no such curve, though single readings can be large; an effect the other way counts as inactive or inconclusive.

How the values were obtained:
[1] = qHTS assay to identify aromatase inhibitors - cell viability counter screen (AID 743084);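 further: cells stimulated with testosterone during compound exposure; nearly all actives have a fitted effect of over 55% in size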; further: potency means the concentration at half of the fitted maximal effect
[2] = qHTS assay to identify small molecule that activate the aryl hydrocarbon receptor (AhR) signaling pathway - cell viability counter screen (AID 743086);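 further: HepG2 liver cells carrying the AhR DRE luciferase reporter; series mostly up to about 70 µM; nearly all actives have a fitted effect of over 45% in size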
Outline: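 Cytotoxicity counter screen: CellTiter-Fluor signal (30 min, 37 C) in 4000 HepG2 cells/well carrying the DRE-luciferase reporter, following 24 h compound exposure at 37 C.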

[3] = target: Peroxisome proliferator-activated receptor gamma (Homo sapiens) (UniProt P37231); experiment: qHTS assay to identify small molecule agonists of the peroxisome proliferator-activated receptor gamma (PPARg) signaling pathway (AID 743094; active means well fitted activation curve with a large enough effect in the signal ratio in the repeat runs, not every such curve was filed as active; the % refers to the signal ratio)
Outline: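 Compounds dissolved in DMSO were added to PPARg UAS-bla HEK293H cells for 17 h at 37C, and reporter expression was quantified by fluorescence intensity after 1 h with LiveBLAzer B/G FRET substrate.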

[4] = target: Peroxisome proliferator-activated receptor gamma (Homo sapiens) (UniProt P37231); experiment: qHTS assay to identify small molecule antagonists of the peroxisome proliferator-activated receptor gamma (PPARg) signaling pathway (AID 743191; calls by dose curve; further: nearly all actives have a fitted effect of over 30% in size; further: potency means the concentration at half of the fitted maximal effect)
Outline: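 Beta-lactamase reporter under UAS control in HEK293H PPARg-bla cells; compound treatment 17 h at 37C. Read-out: fluorescence intensity after 1 h room-temperature incubation with LiveBLAzer B/G FRET substrate.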

[5] = qHTS assay to identify small molecule antagonists of the peroxisome proliferator-activated receptor gamma (PPARg) signaling pathway - cell viability counter screen (AID 743194); further: nearly all actives have a fitted effect of over 55% in size; further: potency means the concentration at half of the fitted maximal effect
Outline: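 Viability was measured as CellTiter-Glo luminescence in GeneBLAzer PPARg UAS-bla HEK293H cells. These cells had been exposed 17 h at 37 C to compounds together with rosiglitazone at 50 nM final, with the beta-lactamase readout taken in the same wells.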

[6] = qHTS assay for small molecule agonists of the antioxidant response element (ARE) signaling pathway (AID 743202; active means well fitted activation curve with a large enough effect in the signal ratio in the repeat runs, not every such curve was filed as active; the % refers to the signal ratio; further: potency means the concentration at half of the fitted maximal effect)
Outline: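 Quantitative high-throughput format in HepG2 cells bearing an integrated ARE-beta-lactamase reporter. Compound exposure lasted 16 h at 37 C, and fluorescence was read 2 h after adding LiveBLAzer B/G substrate at room temperature.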

[7] = qHTS assay for small molecule agonists of the antioxidant response element (ARE) signaling pathway - cell viability counter screen (AID 743203; calls by dose curve; further: nearly all actives have a fitted effect of over 55% in size; further: potency means the concentration at half of the fitted maximal effect)
Outline: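 Following 16 hrs of compound treatment at 37C, HepG2 cells with an ARE-controlled beta-lactamase gene were lysed with CellTiter-Glo. Luminescence was read after 30 min at room temperature.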

[8] = qHTS assay to identify small molecule agonists of the peroxisome proliferator-activated receptor delta (PPARd) signaling pathway - cell viability counter screen (AID 743211); further: nearly all actives have a fitted effect of over 55% in size; further: potency means the concentration at half of the fitted maximal effect
Outline: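 qHTS cell viability: PPARd-bla HEK293H; 17 h cpd, 37C; CellTiter-Glo, luminescence at 30 min RT.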

[9] = qHTS assay to identify small molecule antagonists of the farnesoid-X-receptor (FXR) signaling pathway - cell viability counter screen (AID 743221; active means well fitted cell-killing curve with a large enough effect in the repeat runs, not every such curve was filed as active; further: nearly all actives have a fitted effect of over 50% in size; further: potency means the concentration at half of the fitted maximal effect)
Outline: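 After a 5 h settling period, FXR-bla HEK 293T cells receive compound and chenodeoxycholic acid (50 uM final) and incubate 16 h at 37 C; CellTiter-Glo luminescence, read after 30 min at room temperature, reports cell viability.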

[10] = target: Vitamin D3 receptor (Homo sapiens) (UniProt P11473); experiment: qHTS assay to identify small molecule agonists of the vitamin D receptor (VDR) signaling pathway (AID 743222; calls by dose curve)
Outline: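 In VDR-bla cells, compound-induced beta-lactamase expression is quantified by FRET substrate fluorescence. Treatment lasts 16 h at 37C; substrate develops 2 h at room temperature.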

[11] = target: Vitamin D3 receptor (Homo sapiens) (UniProt P11473); experiment: qHTS assay to identify small molecule antagonists of the vitamin D receptor (VDR) signaling pathway (AID 743223; active means well fitted inhibition curve with a large enough effect in the signal ratio in the repeat runs, not every such curve was filed as active; the % refers to the signal ratio; further: potency means the concentration at half of the fitted maximal effect)
Outline: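 Reporter line VDR-bla; stimulus 1alpha,25-(OH)2 vitamin D3, 3 nM final; compound co-addition, 16 h 37C/5% CO2; LiveBLAzer B/G substrate 2 h RT; fluorescence intensity.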

[12] = qHTS assay for small molecule activators of the heat shock response signaling pathway - cell viability counter screen (AID 743209); further: nearly all actives have a fitted effect of over 50% in size; further: potency means the concentration at half of the fitted maximal effect
Outline: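 Readout: CellTiter-Glo luminescence, 30 min at room temperature. System: HSE-bla HeLa cells, 1500/well, plated overnight. Treatment: compounds in DMSO, 5 h at 37 C.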

[13] = qHTS assay to identify small molecule antagonists of the peroxisome proliferator-activated receptor delta (PPARd) signaling pathway - cell viability counter screen (AID 743213); further: nearly all actives have a fitted effect of over 50% in size; further: potency means the concentration at half of the fitted maximal effect
Outline: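 Cytotoxicity counter screen: CellTiter-Glo luminescence read 30 min after addition, in the same wells as the reporter assay. There, PPARd UAS-bla HEK293H cells (3000/well) were treated 17 h at 37 C with compound and 300 nM L165041.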

[14] = qHTS assay to identify small molecule agonists of the farnesoid-X-receptor (FXR) signaling pathway - cell viability counter screen (AID 743218); further: nearly all actives have a fitted effect of over 45% in size; further: potency means the concentration at half of the fitted maximal effect
Outline: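 Parallel cytotoxicity test: compound-treated (16 h, 37 C) HEK 293T FXR-bla reporter cells were lysed with CellTiter-Glo and luminescence recorded.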

[15] = target: Peroxisome proliferator-activated receptor delta (Homo sapiens) (UniProt Q03181); experiment: qHTS assay to identify small molecule agonists of the peroxisome proliferator-activated receptor delta (PPARd) signaling pathway (AID 743212; calls by dose curve)
Outline: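 HEK293H PPARd-bla cells; 5 h preincubation 37 C/5% CO2; compound (DMSO) 37 C; LiveBLAzer B/G FRET substrate 2 h RT; fluorescence intensity.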

[16] = target: Peroxisome proliferator-activated receptor delta (Homo sapiens) (UniProt Q03181); experiment: qHTS assay to identify small molecule antagonists of the peroxisome proliferator-activated receptor delta (PPARd) signaling pathway (AID 743215; active means well fitted inhibition curve with a large enough effect in the signal ratio in the repeat runs, not every such curve was filed as active; the % refers to the signal ratio;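 further: cells stimulated with agonist L165041 at 300 nM final during compound exposure; series mostly up to about 62 µM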)
Outline: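 HEK293H UAS-bla, PPARd; agonist L165041 300 nM final with cpd in DMSO; 37 C 17 h; FRET substrate, RT 2 h; fluorescence intensity.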

[17] = target: Bile acid receptor (Homo sapiens) (UniProt Q96RI1); experiment: qHTS assay to identify small molecule agonists of the farnesoid-X-receptor (FXR) signaling pathway (AID 743220; active means well fitted activation curve with a large enough effect in the signal ratio in the repeat runs, not every such curve was filed as active; the % refers to the signal ratio)
Outline: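 Beta-lactamase reporter under UAS control in GeneBLAzer FXR HEK 293T cells (5000/well) measured with LiveBLAzer FRET substrate after 2 h at room temperature. Compound exposure lasted 16 h at 37C.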

[18] = target: Aryl hydrocarbon receptor (Homo sapiens) (UniProt P35869); experiment: qHTS assay to identify small molecule that activate the aryl hydrocarbon receptor (AhR) signaling pathway (AID 743085); further: nearly all actives have a fitted effect of over 15% in size; further: potency means the concentration at half of the fitted maximal effect;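 on activation: HG2L7.5c1 human HepG2 liver cells with stably integrated DRE-driven firefly reporter; series mostly up to about 70 µM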
Outline: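 AhR agonist activity is inferred from enhanced light output of a DRE-controlled firefly luciferase reporter in HepG2 cells, measured with ONE-Glo following 24 h treatment at 37C.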

[19] = qHTS assay for small molecule activators of the heat shock response signaling pathway (AID 743210; active means well fitted activation curve with a large enough effect in the signal ratio in the repeat runs, with a control signal flat, not every such curve was filed as active; the % refers to the signal ratio;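 further: HeLa cells with beta-lactamase reporter driven by heat shock elements; series mostly up to about 63 µM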)
Outline: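 HeLa HSE-bla cells, overnight plating; cpd in DMSO 5 h, 37 C; LiveBLAzer B/G FRET substrate 2.5 h RT; fluorescence intensity read.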

[20] = target: Bile acid receptor (Homo sapiens) (UniProt Q96RI1); experiment: qHTS assay to identify small molecule antagonists of the farnesoid-X-receptor (FXR) signaling pathway (AID 743217; active means well fitted inhibition curve with a large enough effect in the signal ratio in the repeat runs, not every such curve was filed as active; the % refers to the signal ratio; further: potency means the concentration at half of the fitted maximal effect)
Outline: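 GeneBLAzer FXR-UAS-bla HEK 293T, CDCA-stimulated (50 uM final). Compound treatment 16 h, 37 °C. Detection: beta-lactamase cleavage of B/G FRET substrate, fluorescence.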

Measured: Potency

Chain of Aryl hydrocarbon receptor (Homo sapiens) (P35869 whole entry, looked up): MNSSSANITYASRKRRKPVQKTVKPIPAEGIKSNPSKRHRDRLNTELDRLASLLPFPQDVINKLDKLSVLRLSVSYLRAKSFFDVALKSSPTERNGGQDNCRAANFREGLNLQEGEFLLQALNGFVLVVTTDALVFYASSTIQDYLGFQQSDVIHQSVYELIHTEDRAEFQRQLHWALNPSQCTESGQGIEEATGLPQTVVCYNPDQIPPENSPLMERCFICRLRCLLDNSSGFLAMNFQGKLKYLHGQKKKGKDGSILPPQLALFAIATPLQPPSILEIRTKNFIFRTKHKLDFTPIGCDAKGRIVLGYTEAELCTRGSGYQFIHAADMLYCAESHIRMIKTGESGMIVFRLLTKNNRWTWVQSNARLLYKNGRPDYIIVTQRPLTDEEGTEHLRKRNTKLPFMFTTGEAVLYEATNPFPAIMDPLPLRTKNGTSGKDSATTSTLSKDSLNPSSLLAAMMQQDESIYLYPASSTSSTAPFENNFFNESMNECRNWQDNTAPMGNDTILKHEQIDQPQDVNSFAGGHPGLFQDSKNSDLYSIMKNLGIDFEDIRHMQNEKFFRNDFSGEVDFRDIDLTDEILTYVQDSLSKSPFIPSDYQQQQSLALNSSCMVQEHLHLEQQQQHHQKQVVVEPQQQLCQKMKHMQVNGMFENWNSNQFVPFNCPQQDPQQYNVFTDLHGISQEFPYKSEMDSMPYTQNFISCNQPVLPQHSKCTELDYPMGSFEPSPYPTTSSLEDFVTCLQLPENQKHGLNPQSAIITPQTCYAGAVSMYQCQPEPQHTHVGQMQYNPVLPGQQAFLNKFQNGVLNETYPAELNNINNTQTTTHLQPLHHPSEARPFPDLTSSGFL
Chain of Peroxisome proliferator-activated receptor delta (Homo sapiens) (Q03181 whole entry, looked up): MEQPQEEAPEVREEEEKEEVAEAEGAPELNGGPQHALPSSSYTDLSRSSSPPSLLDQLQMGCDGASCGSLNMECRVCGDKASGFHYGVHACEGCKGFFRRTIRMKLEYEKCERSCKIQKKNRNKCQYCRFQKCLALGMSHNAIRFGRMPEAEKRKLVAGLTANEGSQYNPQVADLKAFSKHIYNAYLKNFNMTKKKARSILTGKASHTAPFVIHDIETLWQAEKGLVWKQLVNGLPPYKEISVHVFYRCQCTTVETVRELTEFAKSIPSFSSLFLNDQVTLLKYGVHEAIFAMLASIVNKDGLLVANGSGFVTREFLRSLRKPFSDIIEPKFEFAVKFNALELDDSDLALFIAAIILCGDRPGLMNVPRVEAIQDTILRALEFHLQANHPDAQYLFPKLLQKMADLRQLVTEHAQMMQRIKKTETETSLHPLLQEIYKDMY
Chain of Vitamin D3 receptor (Homo sapiens) (P11473 whole entry, looked up): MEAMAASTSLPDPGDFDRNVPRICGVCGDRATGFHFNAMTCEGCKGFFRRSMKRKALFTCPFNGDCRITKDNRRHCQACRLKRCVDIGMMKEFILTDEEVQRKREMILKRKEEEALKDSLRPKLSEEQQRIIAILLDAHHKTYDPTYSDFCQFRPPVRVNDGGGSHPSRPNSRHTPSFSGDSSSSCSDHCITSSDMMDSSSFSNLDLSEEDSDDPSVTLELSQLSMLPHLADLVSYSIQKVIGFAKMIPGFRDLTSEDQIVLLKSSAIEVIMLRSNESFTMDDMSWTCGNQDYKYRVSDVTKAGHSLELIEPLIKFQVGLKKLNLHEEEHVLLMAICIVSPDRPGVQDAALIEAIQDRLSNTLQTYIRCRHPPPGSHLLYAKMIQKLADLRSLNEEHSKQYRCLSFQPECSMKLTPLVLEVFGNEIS
Chain of Bile acid receptor (Homo sapiens) (Q96RI1 whole entry, looked up): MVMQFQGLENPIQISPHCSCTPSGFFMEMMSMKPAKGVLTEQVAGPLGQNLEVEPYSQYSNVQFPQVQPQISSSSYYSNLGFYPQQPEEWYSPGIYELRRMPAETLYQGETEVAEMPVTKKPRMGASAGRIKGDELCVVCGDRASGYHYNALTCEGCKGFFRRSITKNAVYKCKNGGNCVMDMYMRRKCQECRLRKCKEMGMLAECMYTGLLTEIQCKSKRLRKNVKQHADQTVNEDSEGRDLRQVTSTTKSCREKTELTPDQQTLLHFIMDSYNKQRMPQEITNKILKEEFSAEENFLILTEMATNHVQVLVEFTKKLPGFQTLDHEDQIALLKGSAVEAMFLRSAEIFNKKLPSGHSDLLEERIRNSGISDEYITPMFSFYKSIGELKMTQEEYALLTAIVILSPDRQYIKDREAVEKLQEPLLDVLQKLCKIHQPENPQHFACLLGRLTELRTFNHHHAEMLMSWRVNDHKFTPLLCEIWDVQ
Chain of Peroxisome proliferator-activated receptor gamma (Homo sapiens) (P37231 whole entry, looked up): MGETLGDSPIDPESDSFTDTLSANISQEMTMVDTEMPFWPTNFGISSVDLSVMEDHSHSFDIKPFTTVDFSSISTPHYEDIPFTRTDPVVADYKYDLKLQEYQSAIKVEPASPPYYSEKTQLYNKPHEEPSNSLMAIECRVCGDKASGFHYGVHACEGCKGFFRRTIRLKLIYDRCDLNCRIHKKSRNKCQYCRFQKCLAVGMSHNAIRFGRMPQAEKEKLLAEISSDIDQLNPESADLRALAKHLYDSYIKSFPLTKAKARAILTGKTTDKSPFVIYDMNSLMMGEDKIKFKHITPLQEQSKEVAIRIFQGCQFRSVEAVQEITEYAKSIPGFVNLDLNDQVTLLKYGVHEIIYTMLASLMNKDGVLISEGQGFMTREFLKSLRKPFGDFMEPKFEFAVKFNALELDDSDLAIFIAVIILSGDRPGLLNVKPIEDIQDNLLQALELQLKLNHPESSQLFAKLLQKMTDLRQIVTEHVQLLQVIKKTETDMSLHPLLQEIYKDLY

CCC1OCC(COc2ccc(Oc3ccccc3)cc2)O1 (configuration not stated)
active: [6] 61.1 µM
inactive: [1] | [2] | [3] | [4] | [5] | [7] | [8] | [9] | [10] | [11]

Cc1onc(-c2c(Cl)cccc2Cl)c1C(=O)N[C@@H]1C(=O)N2[C@@H]1SC(C)(C)[C@@H]2C(=O)O
inactive: [1] | [2] | [3] | [4] | [7] | [12] | [8] | [13] | [14] | [9] | [10]

CC[C@H](c1ccc(O)cc1)[C@@H](CC)c1ccc(O)cc1
active: [4] 29.8 µM | [6] 4.22 µM | [8] 54.9 µM
inactive: [1] | [2] | [3] | [15] | [13] | [16] | [17] | [9] | [10]
54.5 µM (active) and inactive: [7]

CSc1ccc(/C=C2/C(C)=C(CC(=O)O)c3cc(F)ccc32)cc1
inactive: [1] | [5] | [7] | [13] | [17] | [9]
active: [18] 9.44 µM

CCOC(=O)O[C@]1(C(=O)OCCl)CC[C@H]2[C@@H]3CCC4=CC(=O)C=C[C@]4(C)[C@H]3[C@@H](O)C[C@@]21C
active: [6] 10.6 µM
not listed: [4] | [10] | [11] | [15] | [16] | [17] | [18]
inactive: all other assays above

CC[C@H]1O[C@]2(CC[C@@H]1C)C[C@@H]1C[C@@H](C/C=C(\C)C[C@@H](C)/C=C/C=C3\CO[C@@H]4[C@H](O)C(C)=C[C@@H](C(=O)O1)[C@]34O)O2
active: [1] 27.1 µM | [5] 19.3 µM | [7] 21.5 µM | [12] 6.85 µM | [8] 17.2 µM | [13] 15.3 µM | [14] 21.7 µM | [9] 17.2 µM
inactive: [18]

C/C=C(\C)C(=O)OCc1ccccc1
inactive: [1] | [2] | [3] | [5] | [6] | [7] | [8] | [14] | [9] | [10]

Cc1onc(-c2ccccc2Cl)c1C(=O)N[C@@H]1C(=O)N2[C@@H]1SC(C)(C)[C@@H]2C(=O)O
not listed: [6] | [7] | [11] | [12] | [15] | [16] | [18]
inactive: all other assays above

CSc1cnc(C)cn1
not listed: [6] | [10] | [11] | [17] | [18] | [20]
inactive: all other assays above

CCN(C(=O)c1cc(C)cc(OC[C@H](C)Nc2ccncc2)c1)C(C)C
inactive: [1] | [18] | [5] | [7] | [12] | [8] | [13] | [14] | [17] | [9]

Cc1cc(O)c(C(C)(C)C)cc1C(C)(C)C
inactive: [18]
active: [1] 54.5 µM | [5] 49 µM | [12] 43.6 µM | [8] 43.6 µM | [13] 34.7 µM | [20] 49 µM | [14] 54.9 µM | [9] 49 µM | [11] 19.5 µM

CCC1=C[C@@H]2CN(C1)Cc1c([nH]c3ccccc13)[C@@](C(=O)OC)(c1cc3c(cc1OC)N(C)[C@H]1[C@@](O)(C(=O)OC)[C@H](OC(C)=O)[C@]4(CC)C=CCN5CC[C@]31[C@@H]54)C2
inactive: [1] | [18] | [5] | [12] | [19] | [16] | [10]
active: [8] 29.8 µM | [14] 26.6 µM

[Cl][Au]([Cl])[Cl]
inactive: [18]
active: [1] 27.3 µM | [7] 0.77 µM | [8] 3.09 µM | [13] 9.77 µM | [14] 2.75 µM | [9] 3.47 µM

C[C@H]1[C@H]2CC[C@H]3[C@@H]4CC=C5C[C@@H](N(C)C)CC[C@]5(C)[C@H]4CC[C@]23CN1C
not listed: [5] | [15] | [16] | [18]
inactive: all other assays above

CCCCCCCC/C=C\CCCCCCCCOCCO
inactive: [18]
active: [1] 79.4 µM | [5] 56.8 µM | [7] 63.1 µM | [12] 28.4 µM | [8] 17.9 µM | [13] 25.4 µM | [14] 22.6 µM | [9] 28.4 µM
